# Active and inactive are the calls of the source. The calls were made as follows: active = hit-call score of the fitted dose curve at least 0.9, where 1 is the maximum; inactive = score below 0.9.
# Read-out: Cytochrome P450 2C19 (Homo sapiens) (UniProt P33261)
# Experiment: LTEA_HepaRG_CYP2C19: Life Technologies and Expression Analysis (LTEA) Assay for CYP2C19 using HepaRG (AID 2283482)
# Conditions: mRNA level, 48 h; actives raise or lower the signal
# Method: LTEA_HepaRG is a cell based, multiplexed-readout assay that uses HepaRG, a human liver cell line, with measurements taken at 48 hours after chemical dosing on a 96-well plate.LTEA_HepaRG_CYP2C19 is one of 102 assay component(s) measured in the LTEA HepaRG cell culture assay. It is a marker of NR mediated metabolism.Data from the assay component LTEA_HepaRG_CYP2C19 was analyzed into 1 endpoint. This assay endpoint, LTEA_HepaRG_CYP2C19, was analyzed with bidirectional fitting relative to DMSO as the negative control and baseline of activity. Using a type of inducible reporter, measures of mRNA induction for gain or loss-of-signal activity can be used to understand regulation of transcription factor activity. To generalize the intended target to other relatable targets, this assay endpoint is annotated to the cyp intended target family, where the subfamily is xenobiotic metabolism.
# A total of 1060 chemcials from the ToxCast library were tested in eight-point concentration-response experiments. Cell culture and cytotoxicity assays were conducted at Thermo Fisher Scientific's Custom Services facility (Madison, WI). A single lot of human HepaRG cells (Thermo Fisher Scientific, Frederick, MD) was used for the cell culture experiments. 96-well format collagen type I coated plates of human HepaRG cells were prepared using established methods. Briefly, cryopreserved HepaRG cells were thawed, plated at a density of approximately 100,000 cells/well in HepaRG Thaw, Plate, and General Purpose media (HPRG770, Thermo Fisher Scientific), and incubated for 48 hours. 0.5% DMSO was selected as vehicle control to balance the requisite need of DMSO in HepaRG cultures to maintain differentiation (for example, baseline metabolism, proportions of hepatocytes vs. cholangiocytes), while enabling further hepatic receptor pathway activation (for example, PXR and CAR) in response to chemical exposure. 48 hours after plating, the culture medium was replaced with HepaRG Serum-Free Incudtion Media. Cells were exposed to each test chemical in duplicate and maintained in CO2 incubators for another 48 hours. Chemical plates were thawed to room temperature and 200x concentrations of treatment groups were prepared. 8-point conentration-reponse curves were made with the highest exposure at 100 uM, followed by half-log dilutions, all in 0.5% DMSO. Each test plate contained variouse controls, induction positive controls (1mM phenobarbital), cytotoxicity positive controls ([…] aflatoxin B1), vehicle controls (0.5% DMSO), and total lysis controls (0.5% DMSO). Cell morphology images were taken using an Essen IncuCyte FLR automated microscope, with six 96-well plates imaged in about 24 minutes. Images were captured and exported and JPEG files. Spent culture media was transfered to black-well plates for the LDH assay, and remaining media was sorted at -80 C for later use. Cells were treated with RLT buffer and frozen until shipped for gene expression analysis. Total RNA was isolated from the cell suspension in 75 uL of Buffer RLT (Qiagen, Germantown, MD 20874) by Quintiles/Expression Analysis (Durham, NC) using a custom isolation procedure. Total RNA from each plate well was transferred to a preamplification plate. Fluidigm's 96.96 Dynamic ArrayTM (Fluidigm, Amsterdam, the Netherlands) technology was used for gene expression analyses by quantitative reverse transcription polymerase chain reaction (qRT-PCR, performed by Quintiles/Expression Analysis, Durham, NC)89. Standard TaqManTM Assays (Applied Biosystems/ThermoFisher Scientific, Foster City, CA) were used to assess the expression of 93 genes selected based on their selectivity and sensitivity to important hepatic receptors known to be modulated by environmental chemicals; importance in human hepatocyte functionality; and hepatotoxicity. […]
# Cytochrome P450 2C19 (Homo sapiens), sequence (P33261 whole entry, looked up): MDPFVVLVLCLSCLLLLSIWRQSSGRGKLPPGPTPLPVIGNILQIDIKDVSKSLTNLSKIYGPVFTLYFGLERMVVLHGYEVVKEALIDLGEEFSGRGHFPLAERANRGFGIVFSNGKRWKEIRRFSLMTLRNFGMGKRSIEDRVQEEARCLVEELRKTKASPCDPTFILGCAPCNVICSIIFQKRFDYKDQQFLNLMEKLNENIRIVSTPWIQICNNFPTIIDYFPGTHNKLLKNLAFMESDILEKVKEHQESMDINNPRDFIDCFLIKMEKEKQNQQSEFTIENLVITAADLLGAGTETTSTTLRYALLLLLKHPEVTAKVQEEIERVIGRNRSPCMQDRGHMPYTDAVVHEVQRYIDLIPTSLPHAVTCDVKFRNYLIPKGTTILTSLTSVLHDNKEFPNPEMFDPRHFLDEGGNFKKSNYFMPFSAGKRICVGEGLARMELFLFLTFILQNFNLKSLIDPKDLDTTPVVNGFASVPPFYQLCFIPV
Compound,outcome,AC50
Cc1cc2c(cc1C(F)(F)F)N(C(=O)Nc1ccc(Oc3cccnc3C)nc1)CC2,inactive,
O=C(O)c1ccccc1C(=O)OCc1ccccc1,inactive,
CC(C)(C)c1csc(-c2cc3cc(OCc4ccccc4CC(=O)O)ccc3o2)n1,,33.5 µM (active)
Cc1cc(F)ccc1-c1cc(N2CC[C@@H](O)[C@H]2CO)ncc1N(C)C(=O)C(C)(C)c1cc(C(F)(F)F)cc(C(F)(F)F)c1,,23.7 µM (active)
CCO[Si](CCCNC(N)=O)(OCC)OCC,inactive,
OCCO,inactive,
Clc1cc(Cl)c2c(c1)N=C1CCCCCN1C2,inactive,
CC1=CC(=O)/C(=C(/C)O)C(=O)O1,inactive,
CN(C)c1ccc(C(=C2C=CC(=[N+](C)C)C=C2)c2ccc(N(C)C)cc2)cc1,,5.94 µM (active)
C[C@]12CC[C@@H]3c4ccc(O)cc4CC[C@H]3[C@@H]1CC[C@H]2O,,3.77 µM (active)
Cc1cn([C@H]2C[C@H](N=[N+]=[N-])[C@@H](CO)O2)c(=O)[nH]c1=O,inactive,
O=C(O)c1ccccc1-n1cc(C(=O)O)c(=O)c2cc(Nc3c(F)cc(F)cc3Cl)c(Cl)cc21,,5.7 µM (active)
CCCCCCCCN(C)CCCCCCCC,inactive,
Oc1ccc2ccccc2c1,inactive,
CN(C[C@@H](CC[N+]12CCC(C3CCCCC3)(CC1)CC2)c1ccc(Cl)c(Cl)c1)C(=O)c1cc(C(F)(F)F)cc(C(F)(F)F)c1,,29.9 µM (active)
O=C1O[C@H]([C@@H](O)CO)C(O)=C1O,inactive,
CN1C(=O)CC[C@H]1c1cccnc1,inactive,
CC(C)(O)c1ccc(CNC(=O)c2cccnc2Oc2ccc3nonc3c2)cc1,,12.1 µM (active)
CC(C)(C)c1cc(/C=C2\SC(N)=NC2=O)cc(C(C)(C)C)c1O,,26.3 µM (active)
CCCC(=O)OCCC(C)C,inactive,

Compound,outcome,AC50
Cc1ncc(CO)c(CO)c1O,inactive,
CCCCOC(=O)CC(CC(=O)OCCCC)(OC(C)=O)C(=O)OCCCC,inactive,
CCCCCCCCCCCCO,inactive,
Cc1cccc2ccccc12,inactive,
CN1C(=O)N(c2ccccc2Br)Cc2cnc(Nc3ccc4c(c3)OCC(CO)O4)nc21 (stereo not given),,35.4 µM (active)
CN(C)C(=O)C1(N2CCCCC2)CCN(CC[C@@]2(c3ccc(Cl)c(Cl)c3)CN(C(=O)c3ccccc3)CCO2)CC1,,23.9 µM (active)
O=C(OCCCCCCOC(=O)c1ccccc1)c1ccccc1,inactive,
CO[C@H]1/C=C/O[C@@]2(C)Oc3c(C)c(O)c4c(O)c(c(/C=N/N5CCN(C)CC5)c(O)c4c3C2=O)NC(=O)/C(C)=C\C=C\[C@H](C)[C@H](O)[C@@H](C)[C@@H](O)[C@@H](C)[C@H](OC(C)=O)[C@@H]1C,,0.427 µM (active)
Cc1ccc2oc(CN(Cc3ccccc3)C(=O)Nc3c(F)cc(F)cc3F)c(-c3ccc(Cl)cc3)c2c1,inactive,
COc1ccc2cc(S(=O)(=O)N[C@H](CC(=O)N[C@H](Cc3ccc(CN4[C@H](C)CCC[C@@H]4C)cc3)C(=O)N(C)C(C)C)c3ccc4c(c3)OCO4)ccc2c1,,23.7 µM (active)
Cc1ccc(C(C)C)cc1,inactive,
CC[C@@H]1C[C@H](N(Cc2cc(C(F)(F)F)cc(C(F)(F)F)c2)C(C)=O)c2cc(C(F)(F)F)ccc2N1C(=O)OC(C)C,,0.507 µM (active)
CCCCCCCCCC(=O)O,inactive,
CCCCCCCCOc1ccc(C(=O)c2ccccc2)c(O)c1,inactive,
O=CCCCC=O,inactive,
O=C(O)Cn1c(=O)n(Cc2ccc(Br)cc2F)c(=O)c2ccc(Cl)cc21,,13 µM (active)
Cc1c2ccccc2c(C)c2c1ccc1ccccc12,,75.9 µM (active)
CC[C@H](NC(=O)c1cc(F)ccc1NS(=O)(=O)c1cccc2cccnc12)c1ccccc1,,0.972 µM (active)
CCCCCCCCCCCO,inactive,
CCCCCCCCOC(=O)c1cc(O)c(O)c(O)c1,inactive,
